From the supplement of paper PMC7156485
A number with no mark means an inactive call.
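Further: TDF is a line of transformed human dermal fibroblasts of mesenchymal origin.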

What follows are compounds tested on HCC1569 (assay: H1.0 immunofluorescence intensity relative to DMSO (% of DMSO); higher = stronger H1.0 induction, active = 140 or more). Conditions: concentration: 10 µM; 24 h.
Procedure, shortened: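 Six fields per well were imaged at ×10 after the cells were fixed in 3.7% formaldehyde and stained with a rabbit anti-H1.0 antibody, an AlexaFluor 647 secondary and DAPI. The HCC1569 and TDF cells had been plated at 800 per well in 384-well plates (RPMI, 10% FBS) and treated in triplicate with compounds at 10 µM for 24 h at 37 °C. The values are the median of replicates of H1.0 nuclear intensity or cell number, as percent of the plate control. Smoothing for positional effects was applied to HCC1569 data.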
`CC(OC(=O)c1ccc(F)cc1F)C(=O)N(C)C1CCS(=O)(=O)C1` (stereo not drawn) [Cdk2/9 Inhibitor] gave an H1.0 immunofluorescence intensity of 139.
`CCCCCCCCC=CCCCCCCCC(=O)OCC(O)COP(=O)(O)O` (stereo not drawn) [Lysophosphatidic acid] was tested, and the H1.0 immunofluorescence intensity was 105.
`CC(N)=O` [Acetamide] showed an H1.0 immunofluorescence intensity of 106.
Compound `COC1CC2CCC(C)C(O)(O2)C(=O)C(=O)N2CCCCC2C(=O)OC(C(C)CC2CCC(O)C(OC)C2)CC(=O)C(C)C=C(C)C(O)C(OC)C(=O)C(C)CC(C)C=CC=CC=C1C` (stereo not drawn) [Rapamycin] has an H1.0 immunofluorescence intensity of 108.
`CC(C)(C)NCC(O)c1ccc(O)c(CO)c1` (stereo not drawn) [Salbutamol] showed an H1.0 immunofluorescence intensity of 101.
In the case of `O[C@@H]1[C@@H](O)[C@H](OC/C=C/c2ccccc2)O[C@H](CO[C@@H]2OC[C@H](O)[C@H](O)[C@H]2O)[C@H]1O`, the H1.0 immunofluorescence intensity is reported as 90.3.
Compound `Clc1ccc(Nc2nnc(Cc3ccncc3)c3ccccc23)cc1` [Vatalanib] has an H1.0 immunofluorescence intensity of 105.
`CC(=O)O.O=C(O)c1ccc2c3c1cccc3c(=O)n1c3ccccc3nc21` gave an H1.0 immunofluorescence intensity of 105.
With `NC(=O)Nc1sc(-c2ccc(F)cc2)cc1C(N)=O` the H1.0 immunofluorescence intensity was 177 (active).
Compound `C=C1CCC(O)CC1=CC=C1CCCC2(C)C1CCC2C(C)CCCC(C)(C)O` (stereo not drawn) [Calcifediol] has an H1.0 immunofluorescence intensity of 120.
`CCC(=C(CC)c1ccc(O)cc1)c1ccc(O)cc1` [Diethylstilbestrol] was tested, and the H1.0 immunofluorescence intensity was 111.
`NC(=O)C(=O)[O-].[Na+]` [Sodium Oxamate] showed an H1.0 immunofluorescence intensity of 93.5.
Work on `COc1ccc2c(c1)c(CC(=O)O)c(C)n2Cc1ccc(F)cc1` [1-(4-Fluorobenzyl)-5-methoxy-2-methylindole-3-acetic acid] yielded an H1.0 immunofluorescence intensity of 85.5.
With `COc1ccc2cc(CCC(C)=O)ccc2c1` [Nabumetone] the H1.0 immunofluorescence intensity was 111.
`CC1=NC(=NNc2ccc(S(=O)(=O)[O-])cc2S(=O)(=O)[O-])C(COP(=O)([O-])[O-])=C(C=O)C1=O.[Na+].[Na+].[Na+].[Na+]` showed an H1.0 immunofluorescence intensity of 97.3.
For `Cc1cncc2cccc(S(=O)(=O)N3CCCN(C(=O)CN)CC3C)c12.Cl.Cl.O` (stereo not drawn) [Rho Kinase Inhibitor IV], the H1.0 immunofluorescence intensity was 131.
`CN(C)c1ccc(O)c2c1CC1CC3C(N(C)C)C(=O)C(C(N)=O)=C(O)C3(O)C(=O)C1=C2O.Cl` (stereo not drawn) [Minocycline hydrochloride] gave an H1.0 immunofluorescence intensity of 100.
`C=C1C(=CC=C2CCCC3(C)C2CCC3C(C)CCCC(C)(C)O)CC(O)CC1O` (stereo not drawn) [Calcitriol] showed an H1.0 immunofluorescence intensity of 112.
`COc1ccc2c(c1)CCC1C2CCC2(C)C(NCCCCCCN3C(=O)C=CC3=O)CCC12` (stereo not drawn) gave an H1.0 immunofluorescence intensity of 103.
`COc1c(O)cc(O)c2c(=O)cc(-c3ccccc3)oc12` [Wogonin] was tested, and the H1.0 immunofluorescence intensity was 85.8.
`CC(C)CC(NC(=O)C(O)C(N)Cc1ccccc1)C(=O)O.Cl` (stereo not drawn) [Epibestatin hydrochloride] was tested, and the H1.0 immunofluorescence intensity was 100.
In the case of `NC(N)=S` [Thiourea], the H1.0 immunofluorescence intensity is reported as 99.6.
With `C=C1C(=O)OC2C1CCC(=C)C1CCC(=C)C12` (stereo not drawn) [Dehydrocostus lactone] the H1.0 immunofluorescence intensity was 103.
With `CC(C)C(NC(=O)OCc1ccccc1)C(=O)NC(C=O)Cc1ccccc1` (stereo not drawn) the H1.0 immunofluorescence intensity was 102.
With `CNC(=C[N+](=O)[O-])NCCSCc1ccc(CN(C)C)o1.Cl` [Ranitidine.HCl] the H1.0 immunofluorescence intensity was 103.
Compound `CCN(CC)CCNC(=O)c1ccc(N)cc1.Cl` [Procainamide hydrochloride] has an H1.0 immunofluorescence intensity of 99.1.
Compound `Cc1ccc(F)cc1C(=O)Nc1ccc(C(=O)N2Cc3cccn3Cc3ccccc32)c(Cl)c1` has an H1.0 immunofluorescence intensity of 131.
In the case of `CC(C(=O)O)c1ccc2c(c1)Cc1cccnc1O2` (stereo not drawn) [Pranoprofen], the H1.0 immunofluorescence intensity is reported as 102.
In the case of `CN1CCCCC1CCN1c2ccccc2Sc2ccc(S(C)=O)cc21.O=S(=O)(O)c1ccccc1` (stereo not drawn) [Mesoridazine besylate], the H1.0 immunofluorescence intensity is reported as 109.
`O.O=P(O)(O)C(O)(Cn1ccnc1)P(=O)(O)O` showed an H1.0 immunofluorescence intensity of 102.
In the case of `Nc1ccc(-c2cccc3c(=O)cc(N4CCOCC4)oc23)cc1`, the H1.0 immunofluorescence intensity is reported as 156 (active).
Work on `COC(=O)C(=C1OC(=O)C(c2ccccc2)=C1O)c1ccccc1` [Vulpinic acid] yielded an H1.0 immunofluorescence intensity of 91.2.
In the case of `O=C(O)[C@H]1C[C@H](C(=O)O)N1` (relative stereo) [trans-Azetidine-2,4-dicarboxylic acid], the H1.0 immunofluorescence intensity is reported as 90.5.
